Among the data in PubChem BioAssay (EPA / NIEHS) are outcome and AC50 values, retold here.

Several values for one entry are separate records, joined by “and”; a condition that tells them apart may be missing. Equal values may be shown once. More than one record can exist for a structure, and the calls need not agree. Activity calls are given as the source filed them. How the source made its calls: active means hit-call score of the fitted dose curve at least 0.9, where 1 is the maximum; inactive means score below 0.9.

A short description of this experiment: BSK_BF4T_SRB: Viability Assessment in the BioMAP Diversity Plus: BF4T Assay (AID 2284274). The following applies: primary human bronchial epithelial cells with fibroblasts. On the procedure:
BSK_BF4T is a cell-based, multiplexed-readout assay that uses bronchial epithelial cells and dermal fibroblasts, a human vascular primary cell, with measurements taken at 24 hours after chemical dosing in a microplate: 96-well plate.BSK_BF4T_SRB is an assay component measured in the BSK_BF4T assay. It measures 0.1% sulforhodamine related to cell death using Sulforhodamine staining technology.Data from the assay component BSK_BF4T_SRB was analyzed at the endpoint, BSK_BF4T_SRB, in the positive analysis fitting direction relative to DMSO as the negative control and baseline of activity. Using a type of viability reporter, gain or loss-of-signal activity can be used to understand protein changes. To generalize the intended target to other relatable targets, this assay endpoint is annotated to the 'cell morphology' intended target family, where the subfamily is 'cell conformation'.
The levels of cell surface (or secreted, indicated by the prefix "s") biomarker endpoints were measured by ELISA. Overt cytotoxicity to cells in confluent adherent cultures (all systems other than the BT system) was assessed by measuring total protein levels using sulforhodamine B (SRB) staining in parallel cultures at the time of biomarker measurements, indicated as SRB endpoints. For proliferation assays for adherent cell types, individual cell types are cultured at sub-confluence and relative cell numbers quantified by SRB staining at time points optimized for each system (48 h: 3C and CASM3C systems; 72 h: BT and HDF3CGF systems; 96 h: SAg system). SRB was performed by staining cells with 0.1% SRB after fixation with 10% TCA and reading wells at 560 nm.Viability and proliferation of PBMC (T cells) was quantified by Alamar Blue reduction for the SAg and BT systems. For PBMC viability (referred to as PBMC Cytotoxicity within the assay endpoint names), cells were plated (75,000/well in a 96-well plate) and then chemical samples added for 1 h before addition of activators, SEB and TSST-1 (20 ng/mL final concentration each). Cells were incubated for 90 h. Then, Alamar Blue (20 uL/well) (Invitrogen, Cat DAL1100) was added for 6 h, and the plates were read with a fluorescence microplate reader at 546/580 nm (excitation/emission). For PBMC proliferation, cells were plated and activated as above but incubated for only 16 h prior to addition of Alamar Blue. Plates were read after 6 h.
For the molecule `O=C(O)C(F)(F)C(F)(F)C(F)(F)C(F)(F)C(F)(F)C(F)(F)C(F)(F)C(F)(F)C(F)(F)C(F)(F)C(F)(F)C(F)(F)C(F)(F)F`, the result was inactive.
Still for that read-out and setting: the value for `O=C(O)C(F)(OC(F)(F)C(F)(OC(F)(F)C(F)(F)C(F)(F)F)C(F)(F)F)C(F)(F)F` (stereo not given) was “inactive”.
For `N=C(N)C(F)(F)C(F)(F)C(F)(F)C(F)(F)C(F)(F)C(F)(F)C(F)(F)F`, the outcome was inactive.
On the same count and under the same terms, next, `C=CC(F)(F)C(F)(F)C(F)(F)C(F)(F)C(F)(F)C(F)(F)C(F)(F)C(F)(F)F`: “inactive”; `NC(=O)C(F)(F)C(F)(F)C(F)(F)C(F)(F)F`: “inactive”.
Consider `O=C(O)C=C(C(F)(F)F)C(F)(F)F`, for which the outcome was inactive.
On the same count and under the same terms, the value for `O=S(=O)(OCCOC(F)(F)F)C(F)(F)F` was “inactive”; that for `FC1CC(F)(F)C(F)(F)C1(F)F` (stereo not given) was “inactive”.
What is called AC50 is the concentration at which the activity in the assay is half-maximal. Turning to `O=C(Cl)C(F)(F)C(F)(F)C(F)(F)C(F)(F)C(F)(F)C(F)(F)C(F)(F)C(F)(F)F`, the result was inactive; the half-maximal activity concentration (AC50) is 30 µM (active) and 50.1 µM (active).
In the case of `O=C(O)C(F)(F)C(F)(F)C(F)(F)C(F)(F)C(F)(F)C(F)(F)C(F)(F)C(F)(F)C(F)(F)C(F)F`, the concentration at half-maximal activity (AC50) is 41.7 µM (active) and 40.8 µM (active).
In the case of `FC(F)(F)C(F)(F)C(F)(F)C(F)(F)C(F)(F)C(F)(F)CCS`, the result was inactive.
On to `O=C(O)C(F)(F)C(F)(F)C(F)(F)F`, for which the outcome was inactive.
On the same count and under the same terms, the value for `FC(F)(F)C(F)(F)C(F)(F)N(C(F)(F)C(F)(F)C(F)(F)F)C(F)(F)C(F)(F)C(F)(F)F` was “inactive”.
The same measure, in the same setting: the value for `COC(=O)CCC(F)(F)C(F)(F)C(F)(F)C(F)(F)F` was “inactive”; that for `C=C(C)C(=O)OCCC(F)(F)C(F)(F)C(F)(F)C(F)(F)C(F)(C(F)(F)F)C(F)(F)F` was “inactive”.
Take `FC(F)(F)C(F)(F)CNCC(F)(F)C(F)(F)F`: the result was inactive.
`O=C(O)C(F)(F)C(F)(F)C(F)(F)C(F)(F)C(F)(F)C(F)(F)C(F)(F)C(F)(F)Cl`: the half-maximal activity concentration (AC50) is 36.9 µM (active) and 39.9 µM (active).
In the case of `FC(F)(F)C(F)(F)C(F)(F)C(F)(F)C(F)(F)C(F)(F)CC1CO1` (stereo not given), the outcome was inactive.
Same read-out and setting: next, `O=C(CC(=O)C(F)(F)C(F)(F)F)C(F)(F)F`: “inactive”.
On the same count and under the same terms, next, `CC(C)(C)C(=O)CC(=O)C(F)(F)C(F)(F)C(F)(F)F`: “inactive”.
Same read-out and setting: the value for `OCC(F)(F)C(F)(F)C(F)(F)C(F)(F)C(F)(F)C(F)F` was “inactive”; that for `OCC(F)(F)C(F)(F)C(F)(F)C(F)(F)C(F)(F)C(F)(F)F` was “inactive”; that for `OCCCC(F)(F)C(F)(F)C(F)(F)F` was “inactive”.
With `CCCCCCCCC(F)(F)C(F)(F)C(F)(F)C(F)(F)C(F)(F)C(F)(F)F`, the outcome was inactive.
Regarding `FC(F)(F)C(F)(F)C(F)(F)C(F)(F)C(F)(F)C(F)(F)C(F)(F)C(F)(F)F`, the result was inactive.
Same read-out and setting: the value for `O=C(O)C(F)(F)C(F)(F)C(F)(F)C(F)(F)F` was “inactive”; that for `O=C(O)C(F)(F)C(F)(F)C(F)F` was “inactive”; that for `C=C(C)C(=O)OCC(F)(F)C(F)(F)C(F)(F)C(F)(F)C(F)(F)C(F)(F)C(F)(F)F` was “inactive”.
`O=P(O)(O)OCCC(F)(F)C(F)(F)C(F)(F)C(F)(F)C(F)(F)C(F)(F)F`: the outcome was inactive.
Still for that read-out and setting: next, `CCO[Si](CCC(F)(F)C(F)(F)C(F)(F)C(F)(F)C(F)(F)C(F)(F)F)(OCC)OCC`: “inactive”; `FC(F)(Br)C(F)(F)C(F)(F)C(F)(F)C(F)(F)C(F)(F)Br`: “inactive”.
On the same count and under the same terms, next, `O=C(O)C(F)(F)C(F)(F)OC(F)(F)F`: “inactive”; `C=CC(F)(F)C(F)(F)C(F)(F)C(F)(F)C(F)(F)C(F)(F)C(F)(F)C(F)(F)C=C`: “inactive”; `O=C(O)C(F)(OC(F)(F)C(F)(OC(F)(F)C(F)(OC(F)(F)C(F)(F)C(F)(F)F)C(F)(F)F)C(F)(F)F)C(F)(F)F` (stereo not given): “inactive”.
Still for that read-out and setting: next, `FC(F)(F)C(F)(F)C(F)(F)C(F)(F)CCI`: “inactive”; `FC(F)(F)C(F)(F)C(F)(F)C(F)(F)C(F)(F)C(F)(F)C(F)(F)C(F)(F)CCS`: “inactive”; `O=S(=O)(OCC(F)F)C(F)(F)F`: “inactive”.
On to `C=CC(=O)OCC(F)(F)C(F)(F)C(F)(F)C(F)(F)COC(=O)C=C`, for which the result was inactive.
Turning to `FC(F)(I)C(F)(F)C(F)(F)C(F)(F)I`, the half-maximal activity concentration (AC50) was 51.3 µM (active) and 50.7 µM (active) and 46.5 µM (active).
